Screens: PubChem, National Center for Advancing Translational Sciences (NCATS)
Pf Dd2 growth – qHTS Primary assay for Inhibitors of Plasmodium falciparum Dd2 growth in vitro | P. falciparum Dd2 growth, SYBR Green, 72 h | Potency, µM (top dose mostly 28.9 µM), inactives show at the top dose activity, negative = inhibition, hits mostly inhibitors | 4.3% of 120,000 active | AID 1347417, 2020; active = well fitted inhibition curve with a large enough effect;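 note: plate controls were DMSO vehicle for no effect and reference drug for full effect; nearly all actives have a fitted effect of over 65% in size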
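Infected erythrocytes (Dd2, 0.3% parasitemia, 2.5% hematocrit final) are added to compound in RPMI-1640/Albumax II medium, grown 72 h at 37C in low oxygen, then lysed with saponin/Triton-X containing SYBR Green and read by fluorescence.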
The depositor's hits bear a star; i = inactive; ! = not active in a repeat; [ ] = dose if it differs, or a comment. The full list was thinned out, with hits kept by preference. Potency is the fitted concentration of half-maximal effect.

SMILES	Pf Dd2 growth
CCNCc1ccc(-c2ccc(F)cc2)o1	i
Cc1cc(C(=O)N[C@H]2[C@H](O)[C@H](O)C[C@@H]2c2cccnc2)n(C)n1	11%[44.1 µM]
COc1ccc(-c2nnc([C@H]3CCN(S(=O)(=O)Cc4ccccc4)C3)o2)cc1	10µM*
C=CCNC(=O)Cc1ccc(N(Cc2ccccc2)C(=O)c2ccco2)cc1	i
CCOc1ccccc1NC(=O)N1CCC(N2CCN(Cc3ccccc3)C(=O)C2=O)CC1	10%[5.79 µM]
Cc1nn(Cc2ccccc2)c(C)c1[C@@H]1C=C[C@@H](NC(=O)CSCC(=O)O)C1	i
COc1cccc(CCC2CCCN(C3CCN(Cc4cccnc4)CC3)C2)c1 (configuration not stated)	8.9µM*
COc1ccc(C2C=C(c3ccccc3)Nc3nc(NC(=O)/C=C/c4ccccc4Cl)nn32)cc1 (configuration not stated)	7.1µM*
CCOc1ccc(-c2noc(-c3nc(-c4ccncc4)no3)n2)cc1	-25%
CCOc1ccccc1CNC(=O)C1CCN(S(=O)(=O)c2cccc3nonc23)CC1	i
O=C(NCc1ccc(F)cc1)C1CCc2nnc(-c3ccc(Cl)nc3)n21 (configuration not stated)	7.1µM*
CC1=C[C@@H](CNCc2ccncc2)[C@H](C(C)C)C[C@H]1Cc1nnc(C)o1	i
COc1ccccc1NC(=O)C1=C(C)Nc2c(C(=O)Nc3ccc(F)cc3)cnn2C1c1ccc(Cl)cc1 (configuration not stated)	8.9µM*
COc1cccc(N2C(=O)NC(=NC3CCCC3)C23CCCN(C(=O)c2ccccc2F)C3)c1 (configuration not stated)	13%
CCc1cc2c(cc3c(=O)n(CCCC(=O)NCc4ccccc4Cl)nc(CC)n32)s1	2%
Cc1nn(-c2ccc(C(C)(C)C)cc2)c(C)c1[C@@H]1C=C[C@@H](NC(=O)COCC(=O)O)C1	2%[44.1 µM]
Cc1ccncc1C(=O)N1CCC2(CC1)CC(CO)N(C(=O)c1ccccc1)C2 (configuration not stated)	26%
Cc1ccc(C(=O)N2CCC3(CC2)CC(N(C(=O)c2ccccc2)C2CC2)CCO3)cn1 (configuration not stated)	i
CCOc1cccc(CNC(=O)C2CCCCC(=O)N2Cc2cccc(OC)c2)c1 (configuration not stated)	-6%
CCN1CCN(C(=O)c2ccc3c(c2)N(Cc2ccccc2F)C(=O)c2ccccc2S3=O)CC1 (configuration not stated)	0.28µM*
CCCn1ncnc1C(C)Nc1cc(C(C)C)nc2cc(C)nn12 (configuration not stated)	-5%
COCC(=O)NC[C@H]1O[C@H](Cc2cc(COC)on2)CC[C@@H]1O	30%[44.1 µM]
CC[C@@]1(O)CCN(C(=O)c2ccc(OC)c(N3CCOCC3)c2)C[C@H]1O	-11%
CC(=O)N1CCCc2cc(S(=O)(=O)N3CCCC(C(=O)NC(C)C)C3)ccc21 (configuration not stated)	-3%
CCc1c(CN2CCN(c3ccccc3F)CC2)csc1C	-1%
SMILES	Pf Dd2 growth
Cc1ccc(-c2nnc(Nc3ccc(Cl)cc3)c3ccccc23)cc1S(=O)(=O)NCC1CCCO1 (configuration not stated)	33%
Clc1ccc(CN2CCc3nc(N4CCN(c5ccccn5)CC4)ncc3C2)cc1	-5%
COc1cccc([S+](=O)([O-])N2CCCC3(C2)C(=NC2CCCCC2)NC(=O)N3c2cccnc2)c1 (configuration not stated)	-28%
CCc1cccc(NC(=O)Nc2ccc3c(c2)N(C)C(=O)c2ccccc2S3)c1	i
CN(Cc1ccccc1)C(=O)c1ccnc(-c2nnc3ccc(N(C)c4ccccc4)nn23)c1	i
CCN(CC)CCNC(=O)CN1C(=O)c2cccnc2Oc2ccc(C)cc21	30%
COc1cc2c(cc1OC)C(CNC(=O)c1cccc(F)c1)N(C(=O)Nc1ccc(C)cc1)CC2 (configuration not stated)	i
CCO[C@H]1CN(C(=O)c2ccc(N3CCN(C)CC3)cc2)C[C@@H]1O	6%
CN(C)C(=O)c1nc(-c2ccc(S(C)(=O)=O)cc2)c2cnccn12	-3%
Cc1cccc(Nc2nnc(-c3ccc(C)c(S(=O)(=O)NCC4CCCO4)c3)c3ccccc23)c1 (configuration not stated)	4.5µM*
CNC(=O)[C@@H]1CN(C(=O)c2ccc(Cl)s2)C[C@H]1c1nc(COC)no1	-9%
C[C@@H]1C(=O)O[C@H]2[C@H]1CC[C@@]1(C)Cc3sc(NS(=O)(=O)c4ccc(F)cc4)nc3[C@@H](C)[C@H]21	i
CCC(=O)C1=C(c2cccc([N+](=O)[O-])c2)N(C(=O)CC)n2c(nnc2-c2ccccc2)S1	1.1µM*
CCOC(=O)c1cccc(NC(=O)C2CCN(c3nnc(C)c4c(C)n(-c5ccccc5)nc34)CC2)c1	-9%
CNC(=O)[C@@H]1CN(C(=O)c2ccc3ncccc3c2)C[C@H]1c1n[nH]c(C)n1	-3%
Cc1ccc(C(=O)NC2CCN(c3cn[nH]c(=O)c3)CC2)cc1C	-5%
COC[C@@H]1CN(C(=O)COc2ccc(Cl)cc2C)C[C@H]1C(N)=O	1%
CCC(C(=O)N1CCN(c2ccccc2F)CC1)n1nc(C)c2sc3ccccc3c2c1=O (configuration not stated)	18%
CCOC(=O)CSc1ccc2nnc(CCNS(=O)(=O)c3ccccc3)n2n1	-10%
CN1CCN(c2nc3c(c(=O)[nH]2)CCN(Cc2cccc(C#N)c2)CC3)CC1	18%[5.79 µM]
CCc1sc(NC(=O)Cn2nc3c(cc2=O)CCCC3)nc1C(=O)OC	-1%
CCOc1ccc(CC(=O)N2C[C@@H](COC)[C@H](C(N)=O)C2)cc1	1%
CCC(C)NC(=O)CSc1c2c(nc3cc(Cl)ccc13)CCCC2 (configuration not stated)	-9%
N#C/C(=C\c1ccc(-c2cccc(Cl)c2)o1)C(=O)Nc1cccc(C(F)(F)F)c1	17%
O=C1NCCN1C1CCN(Cc2ccc(F)cc2)CC1	3%[44.1 µM]
SMILES	Pf Dd2 growth
CC(C)CN1CCCC(c2nc3ccc(F)cc3c(=O)[nH]2)C1 (configuration not stated)	5µM*
CCc1cn[nH]c1C1CCCN(C(=O)c2ccc(Cn3nnnc3C)cc2)C1 (configuration not stated)	10%
CN1CCN(C(=O)c2ccnc(-c3nnc4ccc(N(C)c5ccccc5)nn34)c2)CC1	-28%[44.1 µM]
Cc1cc(OC2CN(Cc3ccc(F)cc3)C2)ccc1F	i
CCc1cccc(CC)c1NC(=O)C1CCC(CNS(=O)(=O)c2cccc3nsnc23)CC1 (configuration not stated)	3.2µM*
CCN(CC)[C@H]1[C@@H]2OC[C@@H](O2)[C@@H](NC(=O)Nc2cccc(OC)c2)[C@@H]1O	i
Cc1[nH]c2ccccc2c1C1(O)C(=O)N(Cc2ccccc2)c2ccc(Cl)cc21 (configuration not stated)	10µM*
O=C(NCCc1ccccc1)N1CCC2(CC1)CC(N1CCCC1)CCO2 (configuration not stated)	i
CCOC(=O)CNC(=O)CSc1cn(CC(=O)N2CCCCCC2)c2ccccc12	-23%
CCn1c(COc2ccc(C)nc2)nnc1C1CC(N)C1 (configuration not stated)	-26%
COc1ccc(S(=O)(=O)N2[C@H]3CC[C@@H]2c2cnc(-c4ccccc4)nc2C3)cc1	i
CCOc1ccc(OCC)c(NS(=O)(=O)c2ccc(-c3coc(C)n3)cc2)c1	-16%
O=C(NC1CCCC1)C1(CCO)CCN(c2ncccn2)C1 (configuration not stated)	30%
COCCN1C(=O)c2cccn2CC1CNC(=O)c1cn[nH]c1-c1ccc(F)cc1 (configuration not stated)	22%
CCOCC(=O)N1C[C@@H]2CCCN3CCC[C@@H]([C@H]23)[C@H]1CCCC(=O)NC	11%
COc1ccc(OCC(=O)Nc2c(C(=O)N3CCN(c4ccccc4)CC3)oc3ccccc23)cc1	11µM*
Cc1c(C(=O)N(Cc2cccc(Cl)c2)Cc2ccco2)oc2ccccc12	3%
